According to the supplement of paper PMC10849652:
Targets with a hit are over-represented here; the source holds about 7,900 in all. About 0.6% of all pairs of compound and target were hits.

Key:
Assay in all cases: log2 fold change, soluble protein after heating vs DMSO (PISA); higher = thermal stabilisation; K562 cells, 10 uM, 30 min; active = over 0.2 and 3.5 SD of the protein, either way, in both replicates (recomputed)
[1] = compound: CC[C@@H]1C(=O)N(C)c2cnc(Nc3ccc(C(=O)NC4CCN(C)CC4)cc3OC)nc2N1C1CCCC1
Method in brief: (§1)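 For each measurement, 10 μM compound was applied for 30 min to K562 cells at 2×10^6 cells/mL. Aliquots were heated for 3 min across 48°C-58°C, pooled, and extracted in PBS with 0.5% NP-40 at 4°C; the supernatant after 21,000xg for 90 min was soluble protein. This was quantified by TMTpro 16plex LC-MS/MS with channel sums equalised, and thermal stability was reported relative to control samples from duplicates, on a log2 fold-change scale.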

volasertib = compound: CC[C@@H]1C(=O)N(C)c2cnc(Nc3ccc(C(=O)N[C@H]4CC[C@H](N5CCN(CC6CC6)CC5)CC4)cc3OC)nc2N1C(C)C [volasertib]
Method in brief: as §1

[2] = compound: CC[C@H](C)N1C=C(C2=C(C=C(C=C21)C3=CN=C(C=C3)N4CCNCC4)C(=O)NCC5=C(C=C(NC5=O)C)C)C
Method in brief: as §1

epoxomicin = compound: CC[C@H](C)[C@@H](C(=O)N[C@@H]([C@@H](C)O)C(=O)N[C@@H](CC(C)C)C(=O)[C@]1(CO1)C)NC(=O)[C@H]([C@@H](C)CC)N(C)C(=O)C [epoxomicin]
Method in brief: as §1

[3] = compound: CCn1c(C(=O)N(C2CC2)C2CC2)cc2c3c(ncn3C)c(Nc3cc(C)n(C)n3)nc21
Method in brief: as §1

[4] = compound: CCn1cc(-c2ccnc3[nH]c(-c4cccc(CN(C)C)c4)cc23)c(-c2ccc(NC(=O)N(C)C)cc2)n1
Method in brief: as §1

[5] = compound: CN(C)CC(=O)Nc1ccc2[nH]c(=O)c3ccccc3c2c1
Method in brief: as §1

rosiglitazone = compound: CN(CCOC1=CC=C(C=C1)C[C@H]2C(=O)NC(=O)S2)C3=CC=CC=N3 (racemic) [rosiglitazone]
Method in brief: as §1

[6] = compound: CN1C2=C(C3=C1C(=O)N(N=C3)CC4=CC(=CC=C4)N)SC(=C2)S(=O)C
Method in brief: as §1

[7] = compound: CN1CCC(CNc2ccc3ncc(-c4cccc(OC(F)(F)F)c4)n3n2)CC1
Method in brief: as §1

saracatinib = compound: CN1CCN(CCOc2cc(OC3CCOCC3)c3c(Nc4c(Cl)ccc5c4OCO5)ncnc3c2)CC1 [saracatinib]
Method in brief: as §1

sotrastaurin = compound: CN1CCN(c2nc(C3=C(c4c[nH]c5ccccc45)C(=O)NC3=O)c3ccccc3n2)CC1 [sotrastaurin]
Method in brief: as §1

alvocidib = compound: CN1CC[C@H](c2c(O)cc(O)c3c(=O)cc(-c4ccccc4Cl)oc23)[C@H](O)C1 [alvocidib]
Method in brief: as §1

Tubastatin A = compound: CN1CCc2c(c3ccccc3n2Cc2ccc(C(=O)NO)cc2)C1 [Tubastatin A]
Method in brief: as §1

[8] = compound: CNC(=O)C1=CC=CC=C1NC2=NC(=NC=C2Cl)NC3=C(C=C(C=C3)N4CCOCC4)OC
Method in brief: as §1

defactinib = compound: CNC(=O)c1ccc(Nc2ncc(C(F)(F)F)c(NCc3nccnc3N(C)S(C)(=O)=O)n2)cc1 [defactinib]
Method in brief: as §1

rucaparib = compound: CNCc1ccc(-c2[nH]c3cc(F)cc4c3c2CCNC4=O)cc1 [rucaparib]
Method in brief: as §1

[9] = compound: CNc1nc(-c2ccc3c(N)n[nH]c3c2)cc(N2C[C@@H](C(=O)NC3CCCCC3)CC[C@H]2C)n1
Method in brief: as §1

encorafenib = compound: COC(=O)N[C@@H](C)CNc1nccc(-c2cn(C(C)C)nc2-c2cc(Cl)cc(NS(C)(=O)=O)c2F)n1 [encorafenib]
Method in brief: as §1

[10] = compound: COC(=O)[C@H](CCSC)NC(=O)C1=C(C=C(C=C1)NC[C@H](CS)N)C2=CC=CC=C2
Method in brief: as §1

Measured: log2 fold change

NACC1 (UniProt Q96RE7)
Sequence of UniProt Q96RE7 (Q96RE7 whole entry, looked up): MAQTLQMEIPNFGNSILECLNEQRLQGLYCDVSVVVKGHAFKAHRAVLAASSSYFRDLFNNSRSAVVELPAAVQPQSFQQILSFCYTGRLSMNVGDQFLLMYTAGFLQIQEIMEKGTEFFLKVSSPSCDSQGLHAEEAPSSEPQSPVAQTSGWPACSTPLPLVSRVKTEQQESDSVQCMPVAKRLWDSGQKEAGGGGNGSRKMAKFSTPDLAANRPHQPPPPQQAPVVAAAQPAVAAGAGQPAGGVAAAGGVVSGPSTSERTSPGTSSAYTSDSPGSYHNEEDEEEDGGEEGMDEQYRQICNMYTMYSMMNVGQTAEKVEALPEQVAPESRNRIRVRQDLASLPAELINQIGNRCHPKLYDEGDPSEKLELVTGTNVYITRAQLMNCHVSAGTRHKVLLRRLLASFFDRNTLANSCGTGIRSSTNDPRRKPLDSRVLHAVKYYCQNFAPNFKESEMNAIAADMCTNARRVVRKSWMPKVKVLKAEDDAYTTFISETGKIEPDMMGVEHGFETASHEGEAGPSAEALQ
inactive: [1] -0.32 | [2] 0.112 | epoxomicin 0.002 | [3] -0.079 | [4] -0.022 | [5] 0.033 | rosiglitazone 0.095 | [6] 0 | [7] -0.259 | saracatinib -0.055 | sotrastaurin -0.141 | alvocidib -0.26 | Tubastatin A 0.034 | [8] -0.063 | defactinib -0.312 | rucaparib 0.01 | [9] -0.006 | encorafenib 0.13 | [10] -0.021
active: volasertib -0.616

NDUFA6 (UniProt P56556)
inactive: [1] -0.069 | volasertib -0.252 | [2] 0.098 | epoxomicin 0.115 | [3] -0.086 | [4] -0.089 | [5] 0.081 | rosiglitazone 0.116 | [6] -0.022 | [7] -0.072 | saracatinib -0.037 | sotrastaurin 0.003 | alvocidib -0.122 | Tubastatin A 0.021 | [8] -0.039 | defactinib -0.068 | rucaparib 0.006 | [9] 0.044 | encorafenib 0.034 | [10] -0.039

MITD1 (UniProt Q8WV92)
Sequence of UniProt Q8WV92 (Q8WV92 whole entry, looked up): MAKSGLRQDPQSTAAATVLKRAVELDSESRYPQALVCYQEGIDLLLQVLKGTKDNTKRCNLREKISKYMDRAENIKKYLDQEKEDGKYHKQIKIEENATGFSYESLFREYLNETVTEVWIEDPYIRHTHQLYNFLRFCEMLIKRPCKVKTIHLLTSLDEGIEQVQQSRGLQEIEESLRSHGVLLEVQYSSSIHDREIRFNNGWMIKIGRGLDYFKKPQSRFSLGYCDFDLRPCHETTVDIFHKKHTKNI
inactive: [1] -0.16 | volasertib -0.266 | [2] 0.077 | epoxomicin 0.147 | [3] 0.117 | [4] 0.057 | [5] 0.049 | rosiglitazone -0.016 | [6] 0.079 | [7] -0.365 | saracatinib -0.031 | sotrastaurin -0.002 | alvocidib -0.005 | Tubastatin A 0.161 | [8] -0.146 | defactinib 0.133 | rucaparib 0.097 | [9] -0.112 | encorafenib -0.018 | [10] -0.043

PAFAH1B3 (UniProt Q15102)
inactive: [1] -0.017 | volasertib 0.011 | [2] 0.042 | epoxomicin 0.063 | [3] -0.102 | [4] -0.098 | [5] 0.069 | rosiglitazone 0.021 | [6] -0.012 | [7] 0.001 | saracatinib -0.109 | sotrastaurin -0.034 | alvocidib -0.082 | Tubastatin A 0.026 | [8] 0.001 | defactinib 0.021 | rucaparib 0.049 | [9] 0.002 | encorafenib -0.006 | [10] -0.071

MON2 isoform 5 (UniProt Q7Z3U7)
active: volasertib -0.377
inactive: [1] -0.125 | [2] 0.06 | epoxomicin 0.023 | [3] 0 | [4] -0.028 | [5] 0.031 | rosiglitazone 0.062 | [6] -0.064 | [7] -0.158 | saracatinib -0.089 | sotrastaurin -0.001 | alvocidib -0.056 | Tubastatin A -0.005 | [8] 0.02 | defactinib -0.011 | rucaparib 0.01 | [9] 0.044 | encorafenib 0.026 | [10] -0.025

OAT (UniProt P04181)
Sequence of UniProt P04181 (P04181 whole entry, looked up): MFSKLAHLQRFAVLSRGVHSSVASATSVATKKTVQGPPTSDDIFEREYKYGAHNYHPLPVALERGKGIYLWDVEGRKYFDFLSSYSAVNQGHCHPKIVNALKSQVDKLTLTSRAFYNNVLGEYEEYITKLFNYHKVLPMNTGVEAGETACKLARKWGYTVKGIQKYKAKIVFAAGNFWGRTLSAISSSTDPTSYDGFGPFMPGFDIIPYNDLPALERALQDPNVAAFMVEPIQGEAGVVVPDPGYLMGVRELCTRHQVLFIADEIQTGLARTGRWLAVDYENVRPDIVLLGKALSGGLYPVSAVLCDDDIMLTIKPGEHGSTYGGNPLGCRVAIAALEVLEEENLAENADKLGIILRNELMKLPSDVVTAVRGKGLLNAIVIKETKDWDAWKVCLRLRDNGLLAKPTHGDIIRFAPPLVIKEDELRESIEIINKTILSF
inactive: [1] 0.049 | volasertib 0.1 | [2] 0.021 | epoxomicin 0.043 | [3] -0.041 | [4] -0.1 | [5] 0.004 | rosiglitazone -0.006 | [6] -0.102 | [7] -0.164 | saracatinib -0.002 | sotrastaurin -0.016 | alvocidib -0.125 | Tubastatin A 0.013 | [8] 0.084 | defactinib -0.058 | rucaparib -0.047 | [9] -0.04 | encorafenib -0.061 | [10] 0.024

NUDT21 (UniProt O43809)
Sequence of UniProt O43809 (O43809 whole entry, looked up): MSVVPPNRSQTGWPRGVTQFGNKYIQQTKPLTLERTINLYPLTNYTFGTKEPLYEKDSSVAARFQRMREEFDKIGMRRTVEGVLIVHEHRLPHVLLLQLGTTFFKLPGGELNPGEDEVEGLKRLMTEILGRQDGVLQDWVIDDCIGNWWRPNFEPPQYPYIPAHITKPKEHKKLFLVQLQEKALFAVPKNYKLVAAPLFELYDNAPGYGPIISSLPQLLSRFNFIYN
inactive: [1] 0.036 | volasertib 0.074 | [2] -0.033 | epoxomicin -0.107 | [3] -0.02 | [4] 0.038 | [5] -0.041 | rosiglitazone -0.028 | [6] -0.013 | [7] 0.064 | saracatinib 0.028 | sotrastaurin 0.024 | alvocidib -0.017 | Tubastatin A 0.01 | [8] -0.166 | defactinib 0.045 | rucaparib 0.004 | [9] -0.025 | encorafenib -0.015 | [10] -0.034

NMRAL1 (UniProt Q9HBL8)
Sequence of UniProt Q9HBL8 (Q9HBL8 whole entry, looked up): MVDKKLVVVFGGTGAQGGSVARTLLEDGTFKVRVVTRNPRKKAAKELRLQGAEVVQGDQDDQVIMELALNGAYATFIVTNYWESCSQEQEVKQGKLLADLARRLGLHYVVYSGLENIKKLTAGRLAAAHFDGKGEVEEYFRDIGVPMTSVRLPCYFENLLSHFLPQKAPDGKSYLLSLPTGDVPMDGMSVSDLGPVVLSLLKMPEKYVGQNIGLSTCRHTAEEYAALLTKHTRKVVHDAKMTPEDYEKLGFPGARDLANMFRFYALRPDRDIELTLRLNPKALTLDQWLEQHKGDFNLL
active: rucaparib 0.84
inactive: [1] 0.27 | volasertib 0.294 | [2] 0.105 | epoxomicin 0.035 | [3] 0.01 | [4] 0.055 | [5] 0.122 | rosiglitazone 0.011 | [6] 0.059 | [7] 0.526 | saracatinib 0.115 | sotrastaurin 0.028 | alvocidib 0.001 | Tubastatin A 0.14 | [8] 0.061 | defactinib 0.122 | [9] 0.018 | encorafenib -0.14 | [10] -0.154

NDUFS7 (UniProt O75251)
Sequence of UniProt O75251 (O75251 whole entry, looked up): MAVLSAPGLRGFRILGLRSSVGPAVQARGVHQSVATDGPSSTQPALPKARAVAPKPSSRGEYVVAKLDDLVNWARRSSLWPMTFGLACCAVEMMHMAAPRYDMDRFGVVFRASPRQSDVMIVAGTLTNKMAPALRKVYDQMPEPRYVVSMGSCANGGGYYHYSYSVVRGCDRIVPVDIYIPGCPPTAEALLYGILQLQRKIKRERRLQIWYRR
active: [7] -0.327
inactive: [1] -0.043 | volasertib -0.042 | [2] 0.003 | epoxomicin -0.007 | [3] -0.009 | [4] -0.005 | [5] 0.012 | rosiglitazone 0.053 | [6] -0.029 | saracatinib -0.047 | sotrastaurin 0.014 | alvocidib -0.011 | Tubastatin A -0.001 | [8] -0.038 | defactinib -0.016 | rucaparib -0.004 | [9] -0.048 | encorafenib 0.024 | [10] 0.002

MRPS35 (UniProt P82673)
inactive: [1] 0.064 | volasertib 0.014 | [2] 0.029 | epoxomicin 0.048 | [3] -0.054 | [4] -0.076 | [5] 0.027 | rosiglitazone -0.08 | [6] -0.013 | [7] -0.007 | saracatinib -0.18 | sotrastaurin -0.033 | alvocidib 0.01 | Tubastatin A 0.078 | [8] -0.022 | defactinib 0.043 | rucaparib 0.071 | [9] 0.062 | encorafenib 0.039 | [10] 0.007

NOL7 (UniProt Q9UMY1)
Sequence of UniProt Q9UMY1 (Q9UMY1 whole entry, looked up): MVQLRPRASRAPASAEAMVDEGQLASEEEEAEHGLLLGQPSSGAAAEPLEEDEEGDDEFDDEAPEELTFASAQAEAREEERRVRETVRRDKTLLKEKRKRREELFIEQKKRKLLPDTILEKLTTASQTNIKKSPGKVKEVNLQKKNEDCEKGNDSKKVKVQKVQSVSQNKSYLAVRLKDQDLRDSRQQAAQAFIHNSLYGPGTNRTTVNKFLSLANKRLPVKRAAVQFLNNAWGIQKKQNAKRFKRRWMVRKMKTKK
inactive: [1] 0.226 | volasertib 0.417 | [2] -0.086 | epoxomicin -0.338 | [3] -0.019 | [4] 0.232 | [5] -0.123 | rosiglitazone -0.154 | [6] 0.316 | [7] 0.237 | saracatinib -0.057 | sotrastaurin 0.017 | alvocidib 0.379 | Tubastatin A 0.161 | [8] 0.032 | defactinib 0.303 | rucaparib 0.312 | [9] 0.098 | encorafenib 0.1 | [10] -0.042

NRDC isoform 2 (UniProt O43847)
Sequence of UniProt O43847 (O43847 whole entry, looked up): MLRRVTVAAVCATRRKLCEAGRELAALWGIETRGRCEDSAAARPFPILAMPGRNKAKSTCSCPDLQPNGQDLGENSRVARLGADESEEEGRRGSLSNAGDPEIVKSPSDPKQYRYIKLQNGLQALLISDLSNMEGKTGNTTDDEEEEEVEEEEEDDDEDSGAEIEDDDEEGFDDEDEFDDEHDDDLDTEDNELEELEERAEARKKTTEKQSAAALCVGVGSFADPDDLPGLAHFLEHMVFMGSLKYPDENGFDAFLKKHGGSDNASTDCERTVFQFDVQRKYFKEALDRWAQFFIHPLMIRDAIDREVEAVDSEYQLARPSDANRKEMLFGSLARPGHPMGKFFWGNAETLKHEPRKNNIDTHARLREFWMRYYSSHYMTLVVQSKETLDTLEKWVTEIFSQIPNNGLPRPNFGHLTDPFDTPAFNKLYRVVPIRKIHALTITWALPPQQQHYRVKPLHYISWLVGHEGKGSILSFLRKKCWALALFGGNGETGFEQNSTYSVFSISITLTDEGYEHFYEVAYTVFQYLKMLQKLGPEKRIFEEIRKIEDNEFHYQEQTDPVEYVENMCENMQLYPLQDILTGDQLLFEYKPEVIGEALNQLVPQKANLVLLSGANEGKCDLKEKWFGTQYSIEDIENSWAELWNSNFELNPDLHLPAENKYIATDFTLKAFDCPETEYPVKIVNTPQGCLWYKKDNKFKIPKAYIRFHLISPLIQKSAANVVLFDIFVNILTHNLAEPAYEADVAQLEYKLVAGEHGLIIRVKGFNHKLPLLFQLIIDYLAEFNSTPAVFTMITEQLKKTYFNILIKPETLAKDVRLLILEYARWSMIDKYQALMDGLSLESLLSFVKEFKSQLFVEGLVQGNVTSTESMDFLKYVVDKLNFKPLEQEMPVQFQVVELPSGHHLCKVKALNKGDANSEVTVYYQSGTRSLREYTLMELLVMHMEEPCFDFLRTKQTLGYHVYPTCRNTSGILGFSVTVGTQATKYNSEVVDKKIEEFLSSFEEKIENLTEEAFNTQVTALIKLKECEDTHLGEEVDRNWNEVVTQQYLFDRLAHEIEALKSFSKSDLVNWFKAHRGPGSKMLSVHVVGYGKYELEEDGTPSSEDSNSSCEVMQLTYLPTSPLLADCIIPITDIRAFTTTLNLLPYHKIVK
active: volasertib -0.371
inactive: [1] -0.18 | [2] 0.069 | epoxomicin 0.038 | [3] -0.067 | [4] -0.087 | [5] 0.055 | rosiglitazone 0.073 | [6] 0 | [7] -0.087 | saracatinib -0.024 | sotrastaurin -0.028 | alvocidib -0.078 | Tubastatin A -0.009 | [8] -0.033 | defactinib -0.077 | rucaparib 0.092 | [9] 0.01 | encorafenib 0.024 | [10] -0.076

NIPSNAP2 (UniProt O75323)
inactive: [1] 0.043 | volasertib 0.009 | [2] -0.003 | epoxomicin 0.07 | [3] 0.009 | [4] -0.115 | [5] -0.041 | rosiglitazone 0.005 | [6] -0.083 | [7] 0.028 | saracatinib -0.017 | sotrastaurin -0.082 | alvocidib 0.031 | Tubastatin A -0.019 | [8] 0.104 | defactinib -0.003 | rucaparib -0.085 | [9] -0.08 | encorafenib -0.028 | [10] 0.033

NCOA7 (UniProt Q8NI08)
Sequence of UniProt Q8NI08 (Q8NI08 whole entry, looked up): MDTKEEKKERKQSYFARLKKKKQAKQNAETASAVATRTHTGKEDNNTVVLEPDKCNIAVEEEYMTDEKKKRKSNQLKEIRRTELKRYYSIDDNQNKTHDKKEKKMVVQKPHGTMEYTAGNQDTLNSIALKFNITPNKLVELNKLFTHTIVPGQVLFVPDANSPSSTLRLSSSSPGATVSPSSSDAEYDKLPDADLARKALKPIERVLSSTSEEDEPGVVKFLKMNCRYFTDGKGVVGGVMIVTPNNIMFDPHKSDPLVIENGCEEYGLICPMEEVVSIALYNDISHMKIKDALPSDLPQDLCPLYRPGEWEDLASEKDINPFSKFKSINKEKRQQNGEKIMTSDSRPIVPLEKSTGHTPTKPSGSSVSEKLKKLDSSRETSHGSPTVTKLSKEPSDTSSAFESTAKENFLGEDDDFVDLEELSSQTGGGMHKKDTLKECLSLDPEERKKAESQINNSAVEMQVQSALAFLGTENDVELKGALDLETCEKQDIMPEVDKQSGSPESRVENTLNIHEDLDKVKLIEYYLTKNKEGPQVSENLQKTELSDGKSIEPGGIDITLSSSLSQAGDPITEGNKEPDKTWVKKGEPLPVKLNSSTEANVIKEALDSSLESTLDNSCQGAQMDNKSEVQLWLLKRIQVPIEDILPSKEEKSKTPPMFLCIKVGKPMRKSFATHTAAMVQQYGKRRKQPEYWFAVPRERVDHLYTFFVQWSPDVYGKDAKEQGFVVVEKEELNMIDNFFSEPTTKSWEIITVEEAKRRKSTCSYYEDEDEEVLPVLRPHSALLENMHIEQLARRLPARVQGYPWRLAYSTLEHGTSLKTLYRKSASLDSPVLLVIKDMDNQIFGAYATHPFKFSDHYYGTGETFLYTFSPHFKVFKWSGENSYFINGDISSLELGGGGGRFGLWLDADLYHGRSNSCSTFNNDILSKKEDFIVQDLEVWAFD
active: volasertib -0.287
inactive: [1] -0.035 | [2] 0.124 | epoxomicin 0.021 | [3] -0.091 | [4] -0.004 | [5] -0.002 | rosiglitazone 0.099 | [6] -0.009 | [7] -0.265 | saracatinib -0.05 | sotrastaurin -0.074 | alvocidib -0.052 | Tubastatin A -0.02 | [8] -0.011 | defactinib -0.099 | rucaparib -0.029 | [9] -0.064 | encorafenib 0.019 | [10] 0.039

NAA38 isoform 2 (UniProt Q9BRA0)
Sequence of UniProt Q9BRA0 (Q9BRA0 whole entry, looked up): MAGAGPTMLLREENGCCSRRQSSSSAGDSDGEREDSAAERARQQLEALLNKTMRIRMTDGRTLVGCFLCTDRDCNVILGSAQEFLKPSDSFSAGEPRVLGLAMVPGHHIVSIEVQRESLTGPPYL
active: [3] 0.265
inactive: [1] -0.045 | volasertib -0.017 | [2] -0.025 | epoxomicin 0.029 | [4] -0.127 | [5] -0.026 | rosiglitazone 0.017 | [6] -0.095 | [7] 0.064 | saracatinib -0.02 | sotrastaurin 0.009 | alvocidib -0.108 | Tubastatin A 0.081 | [8] -0.044 | defactinib -0.101 | rucaparib 0.023 | [9] 0.044 | encorafenib 0.022 | [10] -0.058

OGFOD1 (UniProt Q8N543)
Sequence of UniProt Q8N543 (Q8N543 whole entry, looked up): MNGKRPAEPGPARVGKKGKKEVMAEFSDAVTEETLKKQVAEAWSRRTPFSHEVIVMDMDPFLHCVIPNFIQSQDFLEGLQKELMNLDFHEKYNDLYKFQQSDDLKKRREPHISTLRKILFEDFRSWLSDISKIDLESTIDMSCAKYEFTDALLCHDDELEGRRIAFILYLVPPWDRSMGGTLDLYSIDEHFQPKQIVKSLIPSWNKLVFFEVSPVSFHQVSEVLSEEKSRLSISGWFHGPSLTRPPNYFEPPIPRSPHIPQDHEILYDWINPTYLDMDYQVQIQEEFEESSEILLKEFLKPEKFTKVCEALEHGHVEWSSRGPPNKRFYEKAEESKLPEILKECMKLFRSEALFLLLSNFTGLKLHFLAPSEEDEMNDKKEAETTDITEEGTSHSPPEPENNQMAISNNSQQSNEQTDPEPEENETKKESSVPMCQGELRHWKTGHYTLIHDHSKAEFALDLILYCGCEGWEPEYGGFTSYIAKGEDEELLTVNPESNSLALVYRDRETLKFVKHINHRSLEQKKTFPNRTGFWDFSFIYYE
inactive: [1] 0.049 | volasertib 0.038 | [2] -0.025 | epoxomicin 0.042 | [3] 0.007 | [4] -0.013 | [5] -0.022 | rosiglitazone 0.059 | [6] -0.022 | [7] -0.051 | saracatinib 0.007 | sotrastaurin 0.024 | alvocidib -0.026 | Tubastatin A -0.163 | [8] 0.012 | defactinib -0.027 | rucaparib -0.051 | [9] -0.028 | encorafenib -0.028 | [10] 0.041
